Experimental data: PubChem BioAssay AID1347383 (Zoeller Lab, School of Medicine, Boston University, 2020)
Active and inactive are the calls of the source.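 Rule for the calls: active = cell survival after UV exposure 2 SD above solvent-only control wells at 10 µM, confirmed on one or two repeats; inactive = the rest.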

Assay: cell survival after pyrene fatty acid photosensitization – ZR-82 cells, Analyticon library, screen 2, phospholipid biosynthesis inhibitor project, primary screen (AID 1347383);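 note: survival reflects blocked phospholipid synthesis cutting uptake of the phototoxic fatty acid; compound and fatty acid exposure 3 h then viability read next day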
Settings: ZR-82 CHO cells, pyrene-fatty acid UV killing, CellTiter Blue; at 10 µM; peroxisome-deficient CHO-K1 variant; with DGAT-1, DGAT-2 and ACAT inhibitors

Row | SMILES | outcome
1 | CCCCCCC1OC23OC1CCC2CCC(O)C3O (centres undefined) | inactive
2 | C[N+](C)(C)C(Cc1c[nH]c2ccccc12)C(=O)[O-] (centres undefined) | inactive
3 | COCc1c(OC)cc2c(c1O)C(O)OCC2 (centres undefined) | inactive
4 | CC(C)=CCC/C(C)=C/CC(O)/C(C)=C/Cc1cc(C(=O)O)ccc1O (centres undefined) | inactive
5 | CCC(=O)C1OC(O)(CCC2=CCOC2=O)C2(C)CCCC(C)(C)C12 (centres undefined) | inactive
6 | C=C(C(=O)OC)[C@@H]1CC=C2C=CC(=O)[C@H](C)[C@@]2(C)C1 | inactive
7 | Nc1c(O)cccc1C(=O)O | inactive
8 | C=C1CCC2OC(=O)C(C)=C2C2C1C13OC1(CC(C)C3=O)C1OC21C (centres undefined) | inactive
9 | C=C(C)[C@H]1CC[C@]2(C(=O)O)CC[C@]3(C)C(CCC4[C@@]5(C)CCC(=O)C(C)(C)C5CC[C@]43C)C12 (some centres undefined) | inactive
10 | C/C=C(/C)C(=O)O[C@H]1CC(C)=C[C@@H](O)[C@]2(C)[C@@H]1[C@](O)(C(C)C)C[C@H]2OC(=O)/C(C)=C\C | inactive
11 | COc1cc(O)cc(O)c1C(=O)/C=C/c1ccc(O)cc1 | inactive
12 | CCC(C)C1NC(=O)C(C)NC1=O (centres undefined) | inactive
13 | CCCCCCCCCCCc1cc(O)cc(O)c1 | inactive
14 | C=CC(C)(O)CC[C@@]1(C)[C@H](C)CC[C@]2(C)[C@@H]1C[C@@H](O)[C@@H](O)[C@]2(C)O (some centres undefined) | inactive
15 | CC(=O)OC(C(=O)/C=C(\C)CCCC1=CC(=O)OC1)C(C)C (centres undefined) | inactive
16 | CC1=CC2C3C(C(C)=C4C3[C@@](C)(O)CC[C@H]3[C@H](C)C(=O)O[C@H]43)C13C2[C@@](C)(O)CC[C@H]1[C@H](C)C(=O)O[C@@H]13 (some centres undefined) | inactive
17 | O=C(/C=C/c1ccccc1)c1ccccc1O | inactive
18 | O=C(O)C12CCCC(CO)(CO)C1CCC13CC4C(CC12)C4(CO)C3 (centres undefined) | inactive
19 | COc1ccc(CC(C)C(C)Cc2ccc3c(c2)OCO3)cc1OC (centres undefined) | inactive
20 | COc1c(C)c2c(c(O)c1C/C=C(\C)CC/C=C(\C)CCC(=O)O)C(=O)OC2 | inactive

Row | SMILES | outcome
21 | C=C1C(=O)O[C@@H]2C[C@H](C)[C@@]3(O)C=C(C(C)=O)C4(CC3C[C@H]12)C(=O)O[C@H]1C[C@@H](C)C(CCC(C)=O)=CC[C@H]14 (some centres undefined) | inactive
22 | COc1c(C)c2c(c(O)c1C/C=C(\C)C(O)CC(=O)O)C(=O)OC2 (centres undefined) | inactive
23 | CC(=O)OC/C(=C/C(=O)O)CC[C@@H]1C(C=O)=CC[C@@H]2C(C)(C)CCC[C@@]12C | inactive
24 | COc1cc(C2CC(=O)c3c(O)cc(O)cc3O2)ccc1O (centres undefined) | inactive
25 | C=C[C@@]12COC(=O)C(=C)[C@@H]1[C@@H](O)[C@H](C(=C)C(=O)OC)[C@@H](O)C2 | inactive
26 | O=c1ccc2cc(O)c(O)cc2o1 | inactive
27 | C=C1C=CC(C(C)C)CCC(=C)C(O)CC1 (centres undefined) | inactive
28 | CC(=O)OC1C(O)C2C(C)C3=CC(=O)OC3(O)CC2C2(C)CCCC(C)(CO)C12 (centres undefined) | inactive
29 | COC(=O)C1=CO[C@@H](C)[C@H]2CN3CCc4c([nH]c5ccccc45)[C@@H]3C[C@H]12 | active
30 | CC1(C)C(=O)C=CC2(C)C1CC(O)C1(C)C3=CCC(c4ccoc4)C3(C)CCC21 (centres undefined) | inactive
31 | Cc1cc(O)c2c3c(c(O)c4c(c13)OC(C)C4(C)C)C(=O)O2 (centres undefined) | inactive
32 | Cn1c2c(O)c(O)ccc2c(=O)c2c(O)cc3c(c21)C=CC(C)(C)O3 | inactive
33 | C=C1[C@H]2CC[C@H](C(=O)O)[C@@]23CC[C@H](C3)C1(C)C | inactive
34 | CC(=O)N[C@@H](C(=O)O[C@H]1CCC(C)(C)[C@@H]2CCC3=C(COC3=O)[C@@]12C)C(C)C | inactive
35 | CC1(C)CC2C(O)c3cocc3CC(C)(O)C2C1 (centres undefined) | inactive
36 | CCC(C)C1NC(=O)C2CCCN2C1=O (centres undefined) | inactive
37 | CC(C)(O)C(O)Cc1ccc2c(c1O)COC2 (centres undefined) | inactive
38 | COc1cc(O)c2c(=O)c(-c3ccc(O)cc3O[C@@H]3O[C@H](CO)[C@@H](O)[C@H](O)[C@H]3O)coc2c1 | inactive
39 | COc1cc(O)cc2occ(-c3ccc(O)cc3)c(=O)c12 | inactive
